Values joined by “and” are separate entries in the source; they are usually repeats but may differ in a detail not shown here. Equal entries are not always repeated. Results filed as inconclusive are left out. Active and inactive are the calls of the source. Unless noted, no rule for the calls is given here.
What was measured:
[1] = qHTS Assay for Identifying Gametocytocidal Compounds (AID 743244; active = well fitted curve in the direction sought with a large enough effect; an effect the other way counts as inactive or inconclusive; also: potency is read from the fitted curve at half-maximal effect;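 as to max response: % is scaled to controls: 0 for no effect and ±100 for the full control effect; actives lower the fluorescent signal which means gametocytes are killed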); details: P. falciparum 3D7 stage III-V gametocytes, alamarBlue, 72 h; max response: stronger effect = lower value
Summary of the method: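 Stage III-V P. falciparum 3D7 gametocytes, 20,000 per well, were exposed to compounds for 72 h at 37C, 5% CO2. AlamarBlue was then added for 24 h and viability was read as fluorescence at Ex 525/Em 598 nm.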

[2] = qHTS profiling for inhibitors of Plasmodium falciparum (3D7) proliferation (AID 743322);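 also: infected erythrocytes exposed to compound for 72 h before lysis; 100% = DMSO vehicle wells and 0% = 0.29 µM artemisinin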; details: P. falciparum 3D7 proliferation; at 28.7 µM (top of the series) unless noted
Summary of the method: (§1)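 Erythrocytes infected with P. falciparum (0.3% parasitemia, 2.5% hematocrit) incubated with compounds 72 h at 37 C, 5% CO2. Lysis with saponin/Triton buffer containing SYBR Green I, overnight at room temperature in the dark; DNA fluorescence (485/535 nm) normalised to 0.29 uM artemisinin and DMSO.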

[3] = qHTS profiling for inhibitors of Plasmodium falciparum (DD2) proliferation (AID 743323); details: lower = more inhibition; at 28.7 µM (top of the series) unless noted
Summary of the method: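 Parasite proliferation measured via DNA-dye fluorescence, as uninfected erythrocytes lack DNA. Cultures at 0.3% parasitemia and 2.5% hematocrit incubated 72 h with compound; signal scaled between vehicle and 0.29 uM artemisinin wells.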

[4] = qHTS profiling for inhibitors of Plasmodium falciparum (HB3) proliferation (AID 743324; active = well fitted curve in the direction sought with a large enough effect; an effect the other way counts as inactive or inconclusive;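 also: 100% = DMSO vehicle wells and 0% = artemisinin-treated control wells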); details: Plasmodium falciparum HB3 blood-stage proliferation; at 28.7 µM (top of the series) unless noted
Summary of the method: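 P. falciparum HB3 grown in erythrocytes (0.3% parasitemia, 2.5% hematocrit final) with compound for 72 h at 37 C, 5% CO2. Parasite DNA detected by SYBR Green after saponin/triton lysis overnight; normalized to 0.29 uM artemisinin and DMSO.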

[5] = qHTS profiling of the MIPE4 collection as inhibitors of Plasmodium falciparum (3D7) proliferation (AID 743344);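 also: scaled between DMSO vehicle wells and 0.29 µM artemisinin as full inhibition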; details: P. falciparum 3D7 in erythrocytes, SYBR Green DNA fluorescence, 72 h; at 28.5 µM (top of the series) unless noted
Summary of the method: as §1

[6] = qHTS profiling of the MIPE4 collection as inhibitors of Plasmodium falciparum (DD2) proliferation (AID 743345); details: P. falciparum Dd2 in erythrocytes, SYBR Green DNA, 72 h; at 28.5 µM (top of the series) unless noted
Summary of the method: as §1

[7] = qHTS profiling of the MIPE4 collection as inhibitors of Plasmodium falciparum (DD2) proliferation (Rep 2) (AID 743346); details: P. falciparum Dd2 in erythrocytes, SYBR Green DNA, 72 h; at 28.5 µM (top of the series) unless noted
Summary of the method: as §1

[8] = qHTS profiling of the MIPE4 collection as inhibitors of Plasmodium falciparum (HB3) proliferation (AID 743347);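 also: plate controls were DMSO vehicle wells for no effect and artemisinin wells for full effect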; details: P. falciparum HB3 in erythrocytes, SYBR Green DNA, 72 h; at 28.5 µM (top of the series) unless noted
Summary of the method: as §1

[9] = High-throughput drug toxicity screening in the BPDCN cell line Gen2.2 (AID 1224824); details: Gen2.2 BPDCN cells; at 45.8 µM (top of the series) unless noted;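 also: cells exposed to compounds for 48 h before reading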
Summary of the method: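 Gen2.2 cells, 500 per well in phenol red-free RPMI with 10% FBS, exposed to compounds 48 h at 37 C, 5% CO2; viability by CellTiter-Glo luminescence. Percent activity scaled to DMSO (100%) and 9.2 uM bortezomib final (0%).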

[10] = High-throughput drug toxicity screening in the BPDCN cell line Cal-1 (AID 1224825); details: Cal-1 BPDCN cell viability, qHTS; at 45.8 µM (top of the series) unless noted
Summary of the method: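 Exponentially growing Cal-1 cells, 500 per well in phenol red-free RPMI with 10% FBS, were exposed to compounds for 48 h at 37 °C, 5% CO2. Viability was read by CellTiter-Glo luminescence and normalised to DMSO (100%) and 9.2 uM bortezomib (0%).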

[11] = qHTS assay for measurement of the activity of small molecule inhibitors on Zika virus induced Caspase-3 activity in human iPSC derived neural progenitor cells (hNPCs) (AID 1224857; active = well fitted curve in the direction sought with a large enough effect; an effect the other way counts as inactive or inconclusive; also: nearly all actives have a fitted effect of over 65% in size; also: potency is read from the fitted curve at half-maximal effect)
Summary of the method: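 Human iPSC-derived neural progenitor cells pretreated 1 hr with compounds, then infected with Zika virus (2 FFU/cell) for 6 hours at 37 C. Caspase-3/7 measured by Caspase-Glo luminescence; % inhibition calculated from induction scaled to uninfected (0%) and infected (100%) wells.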

[12] = qHTS assay for measurement of the activity of small molecule inhibitors on Zika virus induced Caspase-3 activity in human astrocytoma cells (AID 1224859; active = well fitted curve in the direction sought with a large enough effect; an effect the other way counts as inactive or inconclusive; also: potency is read from the fitted curve at half-maximal effect)
Summary of the method: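 SNB-19 astrocytoma cells, 250/well, pretreated 1 h with compounds, then Zika virus at 2 FFU/cell for 6 h at 37 C; Caspase-Glo 3/7 luminescence after 30 min; percent inhibition normalised to uninfected and infected controls.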

[13] = qHTS assay for small molecule agonists of the antioxidant response element (ARE) signaling pathway measured by Nrf2-dependant transcriptional activity (AID 720636; active = well fitted curve in the direction sought with a large enough effect in the repeat runs; an effect the other way counts as inactive or inconclusive;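 also: HepG2 cells with an ARE-driven luciferase reporter; % of control where 0% means no effect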)
Summary of the method: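 Reporter gene assay, HepG2 ARE-luc: 16 hr compound, 37 C, 5% CO2; read-out luciferase luminescence.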

[14] = qHTS assay for small molecule antagonists of the retinoid-related orphan receptor gamma (ROR-gamma) signaling pathway - cell viability counter screen (AID 720652; active = well fitted curve in the direction sought with a large enough effect in the repeat runs; an effect the other way counts as inactive or inconclusive;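 also: CHO reporter cells with doxycycline-induced ROR-gamma expression; compound exposure lasted 16 hr before ATP read; % is scaled to controls: 0 for no effect and ±100 for the full control effect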)
Summary of the method: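 CHO cells carrying TET-inducible ROR and RORE-luciferase reporter, plated 5 hr, then dosed with compound plus doxycycline. After 16 hr at 37 C, viability read as intracellular ATP by CellTiter-Glo luminescence.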

[15] = qHTS assay for small molecule agonists of the antioxidant response element (ARE) signaling pathway measured by Nrf2-dependant transcriptional activity - cell viability counter screen (AID 720653; active = well fitted curve in the direction sought with a large enough effect in the repeat runs; an effect the other way counts as inactive or inconclusive; also: % is scaled to controls: 0 for no effect and ±100 for the full control effect); details: ARE-bla HepG2 viability, CellTiter-Glo ATP luminescence, 16 h; stronger effect = lower value
Summary of the method: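 ARE-bla HepG2 cells (2,000/well) rested 5 hrs at 37C/5% CO2, then exposed to compounds in DMSO for 16 hrs. Viability was read in the same wells as intracellular ATP by luminescence, 30 min at room temperature after reagent addition.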

[16] = qHTS assay for cell viability of HEK293 cells (AID 743288; active = well fitted curve in the direction sought with a large enough effect; an effect the other way counts as inactive or inconclusive; also: % is scaled to controls: 0 for no effect and ±100 for the full control effect; nearly all actives have a fitted effect of over 50% in size); details: ATP luminescence (CellTiter-Glo), 18 h, stronger effect = lower value
Summary of the method: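 Parental HEK293 cells, 2,000 per well, preincubated at least 5 h at 37 C, then exposed to compounds in DMSO for 18 h at 37 C. Viability by CellTiter-Glo ATP luminescence after 30 min at room temperature.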

[17] = qHTS assay for cell viability of the p53RE-bla HCT-116 cell line (AID 743292; active = well fitted curve in the direction sought with a large enough effect; an effect the other way counts as inactive or inconclusive; also: % is scaled to controls: 0 for no effect and ±100 for the full control effect; nearly all actives have a fitted effect of over 55% in size)
Summary of the method: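 Readout: CellTiter-Glo luminescence after 30 min RT. Treatment: compounds in DMSO, 16 h, 37 C. Cells: CellSensor p53RE-bla HCT-116, 4,000/well, preincubated 5 h.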

| Compound | max response [1] | remaining parasite growth % (stronger effect = lower value) [2] | activity, percent of control [3] | remaining proliferation (% of control), lower = more inhibition [4] | parasite growth, % of DMSO control [5] | parasite growth remaining, % of DMSO control (lower = more inhibition) [6] | parasite growth, % of control (lower = inhibition) [7] | growth, % of control [8] | cell viability, % of control (lower = more cytotoxic) [9] | viability (% of control) [10] | Potency [11] | Potency [12] | Potency [1] | outcome [13] | outcome [14] | max response [15] | max response [16] | outcome [17] |
| --- | --- | --- | --- | --- | --- | --- | --- | --- | --- | --- | --- | --- | --- | --- | --- | --- | --- | --- |
| Cc1c(C(=O)Nc2ccc(N3C[C@@H](C)O[C@@H](C)C3)nc2)cccc1-c1ccc(OC(F)(F)F)cc1 | 0.51% (inactive) | 72.2% | 72.3% | 55.5% | 54.5% | 72.7% | 54.1% | 46.7% | 10.2% | 53.5% | inactive | inactive |  |  |  |  |  |  |
| CC(C)Oc1cc(Nc2nc(N[C@@H](C)c3ccc(F)cn3)ncc2Cl)[nH]n1 |  | 3.18% | 5.44% | 3.28% | 9.44% | 10.8% | 23.2% | 14.7% | 93% | 15.5% | inactive | inactive | 2.35 µM (active) |  |  |  |  |  |
| Nc1ccc(-c2ccc3ncc4ccc(=O)n(-c5cccc(C(F)(F)F)c5)c4c3c2)cn1 |  | -1.33% | -0.278% | -1.3% | 4.25% |  | 9.23% | 2.97% | 6.66% | 3.86% | inactive | inactive | 0.027 µM (active) |  |  |  |  |  |
| C[C@@H]1C[C@H]2[C@@H]3CCC4=CC(=O)C=C[C@]4(C)[C@@]3(F)[C@@H](O)C[C@]2(C)[C@@]1(O)C(=O)CO |  |  |  |  | 55.8% | 90.6% | 60.4% | 9.35% | 184% | 55.5% | inactive | inactive |  | inactive | inactive | -1.58% (inactive) and -7.2% (inactive) | -1.33% (inactive) and -8.25% (inactive) | inactive |
| O=C(Nc1cccc(Cl)c1)Nc1ncc(CCNc2ncnc3ccsc23)s1 | 5.02% (inactive) | 0.421% | 4.65% | -0.601% | 15.2% | 67.5% | 39% | 5.75% | 122% | 20.2% | inactive | inactive |  |  |  |  |  |  |
| CC(O)=C(C#N)C(=O)Nc1ccc(C(F)(F)F)cc1 | 27.1% (inactive) | 89.8% | 95.5% | 98.9% | 63.7% | 89.7% | 63.9% | 83.8% | 75% | 81.4% | 1.18 µM (active) | 1.18 µM (active) |  |  |  |  |  |  |
| Cn1cc(-c2ccc3nnc(Sc4ccc5ncccc5c4)n3n2)cn1 | -16.9% (inactive) | 74.3% | 95.2% | 72.7% | 36.1% | 86.3% | 42.5% | 43.3% | 121% | 102% | inactive | inactive |  |  |  |  |  |  |
| CCC(=O)N1CCN(c2ccc(-n3c(=O)ccc4cnc5ccc(-c6cnc7ccccc7c6)cc5c43)cc2C(F)(F)F)CC1 |  | 4.73% | 15.4% | 2.49% | 5.26% | 8.22% | 8.45% | 4.5% | 6.39% | 20.2% | inactive | inactive | 5.26 µM (active) |  |  |  |  |  |
| Cc1cn([C@@H]2C[C@@H](O)[C@H](CO)O2)c(=O)[nH]c1=O |  |  |  |  |  |  |  |  | 159% | 69.5% | inactive | inactive |  |  |  |  |  |  |
| C[C@H](CCC(=O)O)[C@H]1CC[C@H]2[C@H]3[C@@H](CC[C@]12C)[C@@]1(C)CC[C@@H](O)C[C@H]1C[C@@H]3O |  |  |  |  |  |  |  |  | 75.1% | 35.2% | inactive | inactive |  |  |  |  |  |  |
| O=C(O)Cc1cccc(OCCCN(Cc2cccc(C(F)(F)F)c2Cl)CC(c2ccccc2)c2ccccc2)c1 | 0.38% (inactive) | 36.2% | 34.1% | 5.3% | 20.8% | 42.2% | 18.9% | 15.4% | 170% | 117% | inactive | inactive |  |  |  |  |  |  |
| COc1c(C)cnc(Cn2cnc3c(Cl)nc(N)nc32)c1C |  | 40.5% | 31.4% | 9.05% | 28.9% | 49.8% | 31.8% |  | 9.9% | 18.7% | inactive | inactive | 23.5 µM (active) |  |  |  |  |  |
| CCN1C[C@H](C)n2c(c(O)c3c(=O)n(Cc4ccc(F)c(Cl)c4)nc(C(=O)NC)c32)C1=O |  |  |  |  |  |  |  |  | 108% | 113% | inactive | inactive |  |  |  |  |  |  |
| CN1C(=O)C[C@H](C(=O)N[C@@H](Cc2cnc[nH]2)C(=O)N2CCC[C@@H]2C(N)=O)NC1=O |  |  |  |  |  |  |  |  | 61% | 29.3% | inactive | inactive |  |  |  |  |  |  |
| CNC(=O)c1cc(Oc2ccc(NC(=O)Nc3ccc(Cl)c(C(F)(F)F)c3)c(F)c2)ccn1 | 21.4% (inactive) | 1.04% | 5.46% | 1.38% |  | 33.1% | 11.8% | 4.74% | 16.6% | 31.5% | inactive | inactive |  |  |  |  |  |  |
| CN1CCN(c2ncc(-c3cc(Cl)cc(Cl)c3Cl)c(N)n2)CC1 |  |  |  |  |  |  |  |  | 54.8% | 22.1% | inactive | inactive |  |  |  |  |  |  |
| O=C1C(CCC(O)c2ccc(F)cc2)C(c2ccc(O)cc2)N1c1ccc(F)cc1 (centres undefined) | 8.66% (inactive) | 18.4% | 83.7% | 64.8% | 33.5% | 77% | 36.6% | 33.2% | 88.9% | 93.3% | inactive | inactive |  |  |  |  |  |  |
| NC(=O)c1ncn([C@@H]2O[C@H](CO)[C@@H](O)[C@@H]2O)n1 |  |  |  |  |  |  |  |  | 109% | 73.5% | inactive | inactive |  |  |  |  |  |  |
| O=C(O)c1ccc(O)c2ncc(N3CCOCC3)cc12 |  | 22.3% |  |  | 15.1% |  | 16.8% | 11% | 110% | 100% | inactive | inactive |  |  |  |  |  |  |

— PubChem BioAssay (NCATS)
